Drawing on PubChem BioAssay (NCATS), this text covers Potency, outcome and max response for 36 compounds.

Several values for one entry are separate records, joined by “and”; a condition that tells them apart may be missing. Equal values may be shown once. Results filed as inconclusive are left out. Values without a mark were called inactive. Activity calls are given as the source filed them. Unless noted, the call rests on the fitted dose curve; in most records, active means well fitted curve in the direction sought with a large enough effect; inconclusive means small, poorly fitted or top-dose-only effect, or another doubt; inactive means no such curve, though single readings can be large; an effect the other way counts as inactive or inconclusive.

The nature of assay [1]: Primary qHTS for small molecule stabilizers of the endoplasmic reticulum resident proteome: Secreted ER Calcium Modulated Protein (SERCaMP) assay (AID 1508630). Further: on the % scale 0 is the no-effect control and ±100 the full control effect. Summed up: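 GLuc-SERCaMP-expressing SH-SY5Y cells, pretreated 16 h with compound, are challenged with thapsigargin to empty ER calcium stores; after 4 h, coelenterazine is added directly to the medium and luminescence is imaged.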

Assay [2] addresses Cytochrome P450 2D6 (Homo sapiens) (UniProt P10635). Description: Cytochrome P450 family 2 subfamily D member 6 (CYP2D6) small molecule antagonists: luciferase biochemical (cell-free) qHTS assay (AID 1645840; active means well fitted curve in the direction sought with a large enough effect in the repeat runs; an effect the other way counts as inactive or inconclusive; further: nearly all actives have a fitted effect of over 55% in size; further: potency means the concentration at half of the fitted maximal effect). Summed up: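 P450-Glo luminescent screen: recombinant CYP2D6 enzyme–proluciferin substrate mix preincubated with compound 10 min at room temperature, then NADPH regeneration added for 1 h at room temperature. Detection reagent added for 20 min; luciferin light read as relative luminescence units.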
For orientation: qHTS replaces the single test concentration by a dilution series.

The target of assay [3] is Cytochrome P450 3A4 (Homo sapiens) (UniProt P08684). Description: Cytochrome P450 family 3 subfamily A member 4 (CYP3A4) small molecule antagonists: luciferase qHTS assay (AID 1645841; active means well fitted curve in the direction sought with a large enough effect in the repeat runs; an effect the other way counts as inactive or inconclusive; further: nearly all actives have a fitted effect of over 45% in size). On the procedure: National Center for Advancing Translational Sciences [NCATS]
Cytochrome P450 (CYP) enzymes are membrane-bound hemeproteins that play a key role in metabolism of drugs and xenobiotics. Assaying the effect of chemicals on CYP isozymes is useful to minimize the adverse drug reactions and toxicities in drug development process. Chemical compounds were tested for their effect on CYP enzyme activities by using P450-Glo (TM) screening systems (Promega Corporation, Madison, WI). These systems provide a luminescent method containing proluciferin substrates and are converted to luciferin products by CYP isozymes. The luciferin products formed are detected with a luciferin detection reagent, and the amount of light produced is proportional to CYP activity. P450-Glo (TM) CYP3A4 screening system (Catalog. No. V9910) was used to detect the compounds that interfere in CYP3A4 activity. […]
Two ul of enzyme-substrate mix was dispensed into medium binding white/solid 1536-well plates (Greiner Bio-One North America Inc., Monroe, NC) using a Flying Reagent Dispenser (FRD, Aurora Discovery, San Diego, CA). […] The reaction was stopped by adding 4 ul of detection reagent using an FRD and after 20 min incubation at room temperature, the luminescence signal was measured using a ViewLux plate reader (Perkin Elmer, Shelton, CT). Data were expressed as relative luminescence units.

Assay [4] addresses Cytochrome P450 2C9 (Homo sapiens) (UniProt P11712). Description: Cytochrome P450 family 2 subfamily C member 9 (CYP2C9) small molecule antagonists: luciferase biochemical (cell-free) qHTS assay (AID 1645842; active means well fitted curve in the direction sought with a large enough effect in the repeat runs; an effect the other way counts as inactive or inconclusive; further: nearly all actives have a fitted effect of over 55% in size; further: potency means the concentration at half of the fitted maximal effect). A digest of the protocol: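 Luminescence, after 20 min with luciferin detection reagent, reflected CYP2C9 turnover during a 1 h NADPH-driven reaction at 37C. Enzyme-substrate mix contained 0.4% bovine serum albumin and was preincubated with compound 10 min at room temperature.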

Assay [5] is described as follows: Primary qHTS for inhibitors of nuclear receptor binding SET domain protein 2 (NSD2) in an isogenic RCH-ACV NSD2 p.E1099K mutant (9B) (AID 1645876). Further: nearly all actives have a fitted effect of over 70% in size. Further: potency means the concentration at half of the fitted maximal effect.
Assay [6] can be described thus: Primary qHTS for inhibitors of nuclear receptor binding SET domain protein 2 (NSD2) in an RCH-ACV wild type WT cells (2C) (AID 1645877). Further: nearly all actives have a fitted effect of over 70% in size. Further: potency means the concentration at half of the fitted maximal effect.
Assay [7] deals with N-terminal Xaa-Pro-Lys N-methyltransferase 1 (Homo sapiens) (UniProt Q9BV86). Description: Confirmatory qHTS for Inhibitors of N-terminal methyltransferase 1 (NTMT1): MTaseGlo Assay (AID 1645874). Further: nearly all actives have a fitted effect of over 65% in size. Further: potency means the concentration at half of the fitted maximal effect. A digest of the protocol:
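qHTS format: NTMT1 125 nM, SAM 100 uM, peptide SPKRIA 1 uM final; 15 min compound preincubation, 30 min reaction at room temperature. MTase-Glo luminescence.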

Assay [8] is described as follows: Cell Viability qHTS for small molecule stabilizers of the endoplasmic reticulum resident proteome (AID 1508629).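 Further: human SH-SY5Y neuroblastoma cells carrying the GLuc-SERCaMP reporter; compound exposure about 46 h in total before the viability read; on the % scale 0 is the no-effect control and ±100 the full control effect.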 As to conditions: cell viability counter-screen, 100 nM thapsigargin for final 4 h.
The nature of assay [9]: A High-Content qHTS Against Drug Library for the Identification of Small Molecules that Inhibit DYT1 Early Onset Primary Dystonia-Associated Cell Pathology (AID 1645839; calls by dose curve; further: series mostly up to about 46 µM). A digest of the protocol: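 Readout: %pathology, the punctate EGFP-TorsinA distribution from imaging, as the primary channel and cell count as the toxicity counterscreen. HEK293 Flp-In cells expressing delE TorsinA were induced with tetracycline and treated with compound for 48 h.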

Sequence of Cytochrome P450 2D6 (Homo sapiens) (P10635 whole entry, looked up): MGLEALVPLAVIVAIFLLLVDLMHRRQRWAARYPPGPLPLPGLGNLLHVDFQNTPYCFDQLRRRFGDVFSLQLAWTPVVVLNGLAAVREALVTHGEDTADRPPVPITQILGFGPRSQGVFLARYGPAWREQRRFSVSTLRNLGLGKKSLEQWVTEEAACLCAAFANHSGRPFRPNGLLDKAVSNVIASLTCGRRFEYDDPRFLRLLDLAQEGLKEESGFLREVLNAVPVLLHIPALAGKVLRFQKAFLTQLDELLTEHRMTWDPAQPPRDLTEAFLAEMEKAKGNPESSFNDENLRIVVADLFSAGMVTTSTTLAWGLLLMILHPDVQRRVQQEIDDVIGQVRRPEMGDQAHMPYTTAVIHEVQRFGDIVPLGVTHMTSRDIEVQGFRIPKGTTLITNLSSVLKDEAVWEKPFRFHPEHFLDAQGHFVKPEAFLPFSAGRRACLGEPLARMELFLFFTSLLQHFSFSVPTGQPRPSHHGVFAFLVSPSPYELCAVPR
Sequence of N-terminal Xaa-Pro-Lys N-methyltransferase 1 (Homo sapiens) (Q9BV86 whole entry, looked up): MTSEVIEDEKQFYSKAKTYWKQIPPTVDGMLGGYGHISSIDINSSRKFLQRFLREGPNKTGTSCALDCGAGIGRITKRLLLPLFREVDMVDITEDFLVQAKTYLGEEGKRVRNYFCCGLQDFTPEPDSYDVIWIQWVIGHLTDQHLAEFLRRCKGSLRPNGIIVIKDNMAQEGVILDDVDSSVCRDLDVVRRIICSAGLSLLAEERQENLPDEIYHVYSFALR
Sequence of Cytochrome P450 2C9 (Homo sapiens) (P11712 whole entry, looked up): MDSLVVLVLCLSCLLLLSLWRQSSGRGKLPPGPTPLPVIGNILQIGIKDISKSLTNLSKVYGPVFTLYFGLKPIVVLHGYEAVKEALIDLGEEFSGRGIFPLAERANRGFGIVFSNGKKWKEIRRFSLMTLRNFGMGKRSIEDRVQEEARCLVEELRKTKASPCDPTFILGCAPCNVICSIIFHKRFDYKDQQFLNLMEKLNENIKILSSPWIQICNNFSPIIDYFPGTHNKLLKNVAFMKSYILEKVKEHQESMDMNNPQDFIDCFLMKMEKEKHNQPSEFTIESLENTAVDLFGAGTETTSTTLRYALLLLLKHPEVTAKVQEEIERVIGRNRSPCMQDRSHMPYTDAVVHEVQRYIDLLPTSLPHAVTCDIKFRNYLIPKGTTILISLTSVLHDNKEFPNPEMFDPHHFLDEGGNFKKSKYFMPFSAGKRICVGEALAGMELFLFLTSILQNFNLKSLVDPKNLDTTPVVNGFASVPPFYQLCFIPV
Sequence of Cytochrome P450 3A4 (Homo sapiens) (P08684 whole entry, looked up): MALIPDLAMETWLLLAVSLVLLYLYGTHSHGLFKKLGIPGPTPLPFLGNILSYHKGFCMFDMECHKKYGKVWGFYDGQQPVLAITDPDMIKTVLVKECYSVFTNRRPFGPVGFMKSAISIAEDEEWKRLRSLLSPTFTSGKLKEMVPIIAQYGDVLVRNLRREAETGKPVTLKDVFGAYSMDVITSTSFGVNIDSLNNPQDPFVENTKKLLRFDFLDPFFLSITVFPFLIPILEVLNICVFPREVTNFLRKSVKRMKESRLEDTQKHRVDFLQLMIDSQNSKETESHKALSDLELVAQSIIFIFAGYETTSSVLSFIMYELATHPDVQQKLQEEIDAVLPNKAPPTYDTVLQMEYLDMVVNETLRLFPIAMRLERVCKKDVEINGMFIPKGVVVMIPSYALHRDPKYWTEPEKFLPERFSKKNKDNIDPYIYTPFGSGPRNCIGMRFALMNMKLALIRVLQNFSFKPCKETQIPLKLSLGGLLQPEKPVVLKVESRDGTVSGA

As to `COc1c(OCCCN2CCOCC2)ccc2c3n(c(=NC(=O)c4cnc(N)nc4)nc12)CCN3`, the Potency result in assay [1], in [2] and in [4] was “inactive” each time. Also, the outcome in assay [3] was inactive. The Potency in assay [5] was 9.4 nM (active) and 24.1 nM (active); in [6] it was 8.4 nM (active) and 60.5 nM (active).

On to `CC=CC1=C(C(=O)O)N2C(=O)[C@H](NC(=O)[C@H](N)c3ccc(O)cc3)[C@@H]2SC1`, for which the Potency result in assay [1] was “inactive”.

With `C1=CCOCc2cc(ccc2OCCN2CCCC2)Nc2nccc(n2)-c2cccc(c2)OCC1`, the Potency result in assay [1] is “inactive”.

As to `Nc1ccn([C@@H]2O[C@H](CO)[C@H](O)C2(F)F)c(=O)n1`, the Potency entry in [1] is “inactive”.

Take `CC1=C(CO)C(=O)O[C@@H]([C@@H](C)[C@H]2CC[C@H]3[C@@H]4C[C@H]5O[C@]56[C@@H](O)C=CC(=O)[C@]6(C)[C@@H]4CC[C@]23C)C1`: in assay [1], the Potency entry was “inactive”.

For `Cc1[nH]c2ccccc2c1CCNCc1ccc(C=CC(=O)NO)cc1`, in [1], the Potency result was “inactive”.

Regarding `COc1cc2ncnc(Nc3ccc(F)c(Cl)c3)c2cc1NC(=O)C=CCN1CCCCC1`, the Potency entry in assay [1] was “inactive”.

Turning to `COc1ccc(C=Cc2cc(OC)c(OC)c(OC)c2)cc1O`, the Potency entry in assay [1] was “inactive”.

Regarding `O=C(O)CO.[NH2-].[NH2-].[Pt+2]`, the Potency entry in [1] was “inactive”.

Consider `CS(=O)(=O)N1CCN(Cc2cc3nc(-c4cccc5[nH]ncc45)nc(N4CCOCC4)c3s2)CC1`, for which the Potency result in assay [1] is “inactive”.

Take `Cc1cccc(C=NNc2cc(N3CCOCC3)nc(OCCc3ccccn3)n2)c1`: in [1], the Potency entry was “inactive”.

For the compound `O=C(C=Cc1c(C(=O)O)[nH]c2cc(Cl)cc(Cl)c12)Nc1ccccc1`, the Potency entry in assay [1] is “inactive”.

As for `CCCCc1nc2cc(C=CC(=O)NO)ccc2n1CCN(CC)CC`, the Potency result in assay [1] is “inactive”. The Potency in assay [2] is 12 µM (active).

On to `COc1cc(=C2C=c3ccccc3=N2)[nH]c1=Cc1[nH]c(C)cc1C`, for which the Potency entry in [1] is “inactive”.

For `O=C(O)c1ccc2c(c1)nc(Nc1cccc(Cl)c1)c1ccncc12`, the Potency result in assay [1] and in assay [2] was “inactive” each time. In addition, the Potency was 12 µM (active) in assay [4]; 28.2 µM (active) in assay [7]; 4.59 µM (active) and 2.95 µM (active) in [5]; 3.65 µM (active) in assay [6].

For `COc1ccc(CC2SC(=O)NC2=O)cc1C(=O)NCc1ccc(C(F)(F)F)cc1` (stereo not given), the Potency result in assay [1] was “inactive”.

Take `CC(NCc1ccc2c(c1)nc(NC(=O)c1ccc(-c3cn[nH]c3)s1)n2CC(C)(C)O)C(C)(C)C` (stereo not given): the Potency result in assay [1] was “inactive”.

With `C#Cc1cccc(Nc2ncnc3cc(OC)c(OCCCCCCC(=O)NO)cc23)c1`, the Potency result in [1] was “inactive”. The Potency in [2] is 4.77 µM (active); in assay [4], 10.7 µM (active); in [7], 31.2 µM (active); in assay [5] it was 515 nM (active) and 590 nM (active); in [6], 230 nM (active) and 296 nM (active).

Consider `COc1ccc(-n2nc(C(N)=O)c3c2C(=O)N(c2ccc(N4CCCCC4=O)cc2)CC3)cc1`, for which the Potency result in assay [1], in assay [2], in [4] and in assay [5] was “inactive” each time.

Consider `CC(C)(C)NC(=O)[C@H]1CN(Cc2cccnc2)CCN1C[C@@H](O)C[C@@H](Cc1ccccc1)C(=O)N[C@H]1c2ccccc2C[C@H]1O`, for which the Potency entry in assay [1] is “inactive”.

In the case of `COC(=O)C[C@](O)(CCCC(C)(C)O)C(=O)O[C@@H]1C(OC)=C[C@]23CCCN2CCc2cc4c(cc2[C@H]13)OCO4`, the Potency result in [1] was “inactive”.

For `CC1(C)OC2=C(C(=O)c3ccccc3C2=O)[C@H](NCc2ccccc2)[C@H]1O`, the Potency entry in assay [1] is “inactive”.

With `COC(=O)[C@]12CCC(C)(C)C[C@@H]1[C@@H]1C(=O)C=C3[C@@]4(C)C=C(C#N)C(=O)C(C)(C)[C@@H]4CC[C@@]3(C)[C@]1(C)CC2`, in assay [1], the Potency result was “inactive”.

Take `Cc1cc(Nc2cc(N3CCN(C)CC3)nc(C=Cc3ccccc3)n2)n[nH]1`: the Potency result in assay [1] is “inactive”.

On to `C[C@H]1C[C@@H]2[C@@H]([C@@H](O)C[C@@]3(C)[C@H]2CC[C@]3(O)C(=O)CO)[C@@]2(C)C=CC(=O)C=C12`, for which, in assay [1], the Potency result is “inactive”.

On to `OCCCNc1cc(-c2ccnc(Nc3cccc(Cl)c3)n2)ccn1`, for which, in [1], the Potency entry is “inactive”. Moreover, the Potency was 13.5 µM (active) in [2]; 10.7 µM (active) in [4]; 22.4 µM (active) in [7]; 29 nM (active) and 52.5 nM (active) in [5]; 51.7 nM (active) and 33.2 nM (active) in [6].

With `Cc1cc(Nc2cc(CN3CCOCC3)c3nc(C)c(Cc4ccc(Cl)cc4F)n3n2)n[nH]1`, the Potency entry in assay [1] is “inactive”. The Potency is 23.9 µM (active) in assay [2]; 12 µM (active) in [4]; 20.5 µM (active) in assay [7]; 3.26 µM (active) and 1.86 µM (active) in assay [5]; 2.59 µM (active) and 1.18 µM (active) in [6].

For the compound `C=C1C(=CC=C2CCCC3(C)[C@@H]([C@H](C)C=CC=CC(O)(CC)CC)CC[C@@H]23)C[C@@H](O)C[C@@H]1O` (stereo not given in full), the Potency result in [1] is “inactive”.

For `CC(=O)SC[C@@H](C)C(=O)N1CCC[C@H]1C(=O)N[C@@H](Cc1ccccc1)C(=O)O`, the max response in assay [8] was 10.6%. In addition, the Potency result in assay [1], in assay [9], in assay [2], in [5] and in assay [6] was “inactive” throughout.

In the case of `CN(C)CC=CC(=O)Nc1cc2c(Nc3ccc(F)c(Cl)c3)ncnc2cc1O[C@H]1CCOC1`, the Potency result in assay [1] was “inactive”.

Consider `CCOc1cc2ncc(C#N)c(Nc3ccc(F)c(Cl)c3)c2cc1NC(=O)C=CCN(C)C`, for which the Potency result in [1] was “inactive”.

Regarding `CCCCN1CCC(CNC(=O)c2c3n(c4ccccc24)CCCO3)CC1`, in assay [1], the Potency result was “inactive”.

Turning to `COc1ccc(-c2cc3c(C)nc(N)nc3n(C3CCC(OCCO)CC3)c2=O)cn1` (stereo not given), the Potency result in assay [1], in [2] and in assay [7] was “inactive” throughout. Also, the Potency in [4] is 5.35 µM (active) and 4.25 µM (active); in assay [5], 20.5 nM (active) and 41.7 nM (active); in assay [6], 20.5 nM (active) and 41.7 nM (active).

Take `CCC[C@H](NC(=O)C(C#N)=Cc1cccc(Br)n1)c1ccccc1`: in assay [1], the Potency result is “inactive”.

With `CC1(C)O[C@@H]2C[C@@H]3[C@H]4C[C@@H](F)C5=CC(=O)C=C[C@]5(C)[C@@]4(F)[C@@H](O)C[C@]3(C)[C@]2(C(=O)CO)O1`, the Potency result in assay [1] was “inactive”.

For `Cn1c2ccccc2c2c3c(c4c5ccccc5n(CCC#N)c4c21)CNC3=O`, in [1], the Potency entry is “inactive”.
